Most compounds without a hit are left out; they make up all but 7.4% or so of the library.
FLuc counter – inhibits or activates purified firefly luciferase, miR-21 counter-screen | P08659 | purified FLuc, Km substrates, luminescence inhibition | Potency, µM (titrated, usually from 57.5 µM), without a hit: at the highest dose activity change, negative = inhibition, usual class: inhibitors | 360,000 compounds, 6.9% hits;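 further: plate controls were vehicle for no effect and reference inhibitor for full effect; nearly all actives have a fitted effect of over 55% in size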
Target sequence (P08659 whole entry, looked up): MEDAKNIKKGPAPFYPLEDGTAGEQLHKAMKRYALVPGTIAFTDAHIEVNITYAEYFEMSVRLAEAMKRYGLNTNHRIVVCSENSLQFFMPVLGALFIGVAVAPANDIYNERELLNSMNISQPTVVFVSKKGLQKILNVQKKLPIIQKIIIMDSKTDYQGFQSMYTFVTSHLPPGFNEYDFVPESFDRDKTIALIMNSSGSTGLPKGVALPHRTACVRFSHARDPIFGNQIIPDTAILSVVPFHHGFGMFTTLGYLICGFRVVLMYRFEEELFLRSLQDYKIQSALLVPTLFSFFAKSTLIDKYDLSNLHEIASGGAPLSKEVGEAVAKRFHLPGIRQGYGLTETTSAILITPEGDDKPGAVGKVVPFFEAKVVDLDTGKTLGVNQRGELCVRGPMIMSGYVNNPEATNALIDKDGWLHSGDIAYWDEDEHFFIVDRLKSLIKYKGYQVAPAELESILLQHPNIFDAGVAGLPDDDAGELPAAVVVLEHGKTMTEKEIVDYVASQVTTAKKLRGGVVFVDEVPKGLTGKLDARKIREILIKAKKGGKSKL
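Biochemical qHTS of compounds, final roughly 60 µM downward over six points, against 10 nM purified firefly luciferase using Km concentrations of substrates (10 uM D-luciferin, 10 uM ATP) in Tris acetate pH 7.5 buffer; luminescence output.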
SMN2 splice up – enhancers of SMN2 splice variant expression; HEK293 SMN2-luciferase splicing reporter, luminescence, 30-36 h; Potency, µM (titrated, usually from 46.1 µM), for inactives: at the top dose activity change, positive = activation, usual class: activators; 210,000 compounds, 2.8% hits; further: % of control where 0% means no effect; nearly all actives have a fitted effect of over 55% in size
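HEK293 cells carry an SMN2 […]–luciferase reporter in which exon 7 inclusion puts luciferase in frame. Cells were plated 10-12 h before compound addition, then incubated 30-36 h at 37C. ONE-Glo luminescence was read; sodium butyrate at 4.5 mM final served as control.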
KinaseGlo FLuc – counter-screen: inhibitors of Kinase-Glo firefly luciferase. Kinase-Glo luciferase, ATP luminescence, 8 min. Potency, µM (top dose mostly 38.3 µM), for inactives: at the top dose activity change, negative = inhibition, actives largely listed as inhibitors. Q27757. 200,000 compounds, 0.28% hits; further: on the % scale 0 is the no-effect control and ±100 the full control effect; nearly all actives have a fitted effect of over 60% in size
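Light output from Kinase-Glo luciferase with luciferin and 10 uM ATP in 50 mM imidazole pH 7.2, KCl, MgCl2, Tween 20, BSA; compound pin-delivered, 8-min ambient incubation, then luminescence read.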
NPC1 promoter act – activators of NPC1 promoter; Potency, µM (highest dose often 9.22 µM), without a hit: at the top dose activation, usual class: activators; 320,000 compounds, 2.4% hits; Huh7 NPC1 promoter luciferase reporter, 24 h; further: % of control where 0% means no effect; nearly all actives have a fitted effect of over 60% in size
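In 1536-well qHTS, Huh7 cells harboring an NPC1 promoter–luciferase construct received compound for 24 h; activation was quantified by luminescence following luciferase reagent addition.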
ELG1 genotox – genotoxicity induction in ELG1-luciferase HEK293T cells; HEK293T ELG1-luciferase reporter, luminescence, 16 h; Potency, µM (series often up to 46 µM), for the others: at the highest dose activity change, positive = activation, actives largely listed as activators; 330,000 compounds, 1.3% hits; further: % of control where 0% means no effect; nearly all actives have a fitted effect of over 60% in size
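Genotoxic stress is detected as increased luminescence from luciferase-tagged ELG1 in HEK293T cells, measured with ONE-Glo after a 16 hr treatment at 37 °C.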
Rab9 prom act – activators of Rab9 promoter; Huh7 Rab9 promoter-luciferase reporter, luminescence, 24 h; Potency, µM (top dose mostly 9.22 µM), for the others: at the highest dose activation, negative = inhibition, actives largely listed as activators; 320,000 compounds, 2.8% hits; further: % of control where 0% means no effect; nearly all actives have a fitted effect of over 60% in size
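Cell-based reporter: Huh7 stable for Rab9 promoter-driven luciferase, plated in reduced-serum medium with 10% FBS at 1500 cells/well, compound-treated 24 h at 37 °C, luminescence read after 10 min reagent.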
The depositor's hits bear a star; ! = a repeat was not active; [ ] = another dose, or the depositor's remark. The call rests on the fitted dose curve; in most records, active means well fitted curve in the direction sought with a large enough effect; inconclusive means small, poorly fitted or top-dose-only effect, or another doubt; inactive means no such curve, though single readings can be large; an effect the other way counts as inactive or inconclusive. Potency means the concentration at half of the fitted maximal effect.

How did Cc1sc2ncn(CC(=O)N3CCN(c4ccc(F)cc4)CC3)c(=O)c2c1S(=O)(=O)N1CCOCC1 do in these assays?
FLuc counter: 0.1%; NPC1 promoter act: -4.1%; ELG1 genotox: -13.5%; Rab9 prom act: 3.0%

Results for C/C=C/C(=O)OCC(=O)Nc1nc2ccc(C)cc2s1 ?
FLuc counter: 21.3µM*; SMN2 splice up: 17.3%; KinaseGlo FLuc: 14.5%; NPC1 promoter act: 24.1%; ELG1 genotox: inconclusive; Rab9 prom act: inconclusive

Results for CC1CCCN(C(=S)Nc2ccc(F)cc2)C1 (stereo not drawn) ?
FLuc counter: -18.5%; SMN2 splice up: 0.1%; KinaseGlo FLuc: 1.1%; NPC1 promoter act: -1.1%; ELG1 genotox: -5.0%; Rab9 prom act: 3.4%

What do the screens show for `COc1cccc(/C=C/C(=O)Nc2ccc(C(=O)Nc3cccc(S(N)(=O)=O)c3)cc2)c1OC`?
FLuc counter: inconclusive; NPC1 promoter act: 1.5%; ELG1 genotox: -2.1%; Rab9 prom act: 7.7%

What do the screens show for `O=C(Cc1nc2ccccc2[nH]1)c1ccc(Br)cc1`?
FLuc counter: 21.3µM*; SMN2 splice up: inconclusive; KinaseGlo FLuc: -1.9%; NPC1 promoter act: 28.8%; ELG1 genotox: 8.9%; Rab9 prom act: inconclusive

What do the screens show for `Cc1cccc2c(N=Nc3ccccc3)c(O)[nH]c12`?
FLuc counter: 1.51µM*; NPC1 promoter act: 1.41µM*; ELG1 genotox: 5.17µM*; Rab9 prom act: 2µM*

Results for CCn1ncc(Br)c1C(=O)Nc1sc2c(c1C(N)=O)CCC2 ?
FLuc counter: -4.2%; SMN2 splice up: -8.9%; KinaseGlo FLuc: 0.0%; NPC1 promoter act: -0.1%; ELG1 genotox: 0.9%; Rab9 prom act: 10.2%

How did Nc1c2c(nc3sc4c(c13)CCCCC4)CCCCC2 do in these assays?
FLuc counter: 1.69µM*; SMN2 splice up: inconclusive; KinaseGlo FLuc: -3.1%; NPC1 promoter act: 1.41µM*; ELG1 genotox: inconclusive; Rab9 prom act: 1.58µM*

How did CCN(CC(=O)Nc1ccc2c(c1)OCCO2)C(=O)/C=C/c1cccc(Br)c1 do in these assays?
FLuc counter: 15.1µM*; NPC1 promoter act: 14.1%; ELG1 genotox: inconclusive; Rab9 prom act: 17.0%

Results for COC(=O)c1c(C)[nH]c(C(=O)CSc2ccc(Cl)cc2)c1C ?
FLuc counter: 4.78µM*; SMN2 splice up: 11.2µM*; KinaseGlo FLuc: -0.3%; NPC1 promoter act: 3.98µM*; ELG1 genotox: inconclusive; Rab9 prom act: 2.51µM*

How did CCN(CC)c1ccc(/C=N/NC(=O)c2ccoc2C)cc1 do in these assays?
FLuc counter: 1.07µM*; NPC1 promoter act: 0.501µM*; ELG1 genotox: 0.731µM*; Rab9 prom act: inconclusive

Results for CC1CCCN(C(=O)COC(=O)CNC(=O)c2ccc(Br)cc2)C1 (stereo not drawn) ?
FLuc counter: 2.3%; NPC1 promoter act: 0.2%; ELG1 genotox: 5.5%; Rab9 prom act: -2.0%

How did O=C(Nc1cccnc1)Nc1cc(Cl)cc(Cl)c1 do in these assays?
FLuc counter: inconclusive; KinaseGlo FLuc: -0.3%; NPC1 promoter act: -9.5%; ELG1 genotox: -5.3%; Rab9 prom act: -5.6%

Results for CC(=O)Nc1ccc(-c2csc(Nc3ccc(Cl)cn3)n2)cc1 ?
FLuc counter: -19.8%; SMN2 splice up: -41.7%; KinaseGlo FLuc: -6.6%; NPC1 promoter act: -3.4%; ELG1 genotox: -4.2%; Rab9 prom act: -4.2%

How did CS(=O)(=O)c1cccc(-c2csc(N3CCC(C(N)=O)CC3)n2)c1 do in these assays?
FLuc counter: 0.1%; NPC1 promoter act: 2.51µM*!; ELG1 genotox: 9.7%; Rab9 prom act: inconclusive

How did O=S1(=O)N=C(Nc2nc3c(s2)CCCC3)c2ccccc21 do in these assays?
FLuc counter: 0.849µM*; SMN2 splice up: 3.98µM*; KinaseGlo FLuc: -13.1%; NPC1 promoter act: 2.51µM*; ELG1 genotox: inconclusive; Rab9 prom act: 1.41µM*

Results for Nc1ccc(C(=O)Nc2ccc(OC(F)(F)C(F)F)c(NC(=O)c3ccc(N)cc3)c2)cc1 ?
FLuc counter: 21.3µM*; NPC1 promoter act: 9.2%; ELG1 genotox: -4.1%; Rab9 prom act: 1.8%

Results for COc1cc(/C=C/c2ccc3cccc(O)c3n2)c(Br)cc1O ?
FLuc counter: inconclusive; NPC1 promoter act: -1.4%; ELG1 genotox: inconclusive; Rab9 prom act: 3.3%

Results for O=C(COc1ccccc1Cl)NCC1(N2CCOCC2)CCCCC1 ?
FLuc counter: -9.6%

What do the screens show for `CN=C1S/C(=C\c2ccc(N3CCCC3)c(F)c2)C(=O)N1C`?
FLuc counter: 4.78µM*; SMN2 splice up: inconclusive; KinaseGlo FLuc: 0.5%; NPC1 promoter act: 27.1%; ELG1 genotox: inconclusive; Rab9 prom act: inconclusive

How did Cc1cc(OCC(=O)N(Cc2ccc(N(C)C)cc2)CC2CCCO2)ccc1Cl (stereo not drawn) do in these assays?
FLuc counter: -5.2%; SMN2 splice up: 4.5%

What do the screens show for `CSCC[C@H](NC(=O)c1ccc(OCC2CCCO2)cc1)c1nc2ccccc2[nH]1` (stereo partly drawn)?
ELG1 genotox: -0.7%

What do the screens show for `CCN(CC(=O)Nc1c(F)cccc1F)C(=O)c1ccc(N2CCCCC2)c([N+](=O)[O-])c1`?
FLuc counter: -0.9%; NPC1 promoter act: 1.3%; ELG1 genotox: 9.0%; Rab9 prom act: -2.6%

Results for Cc1ccc(C(=O)CC2(O)C(=O)N(C)c3ccccc32)s1 (stereo not drawn) ?
FLuc counter: inconclusive; SMN2 splice up: -20.2%; KinaseGlo FLuc: 0.5%; NPC1 promoter act: -3.8%; ELG1 genotox: -1.0%; Rab9 prom act: -7.1%

Results for Cc1ccc(C)c(NC(=O)c2cnn(-c3ccccc3)c2C)c1 ?
FLuc counter: 21.3µM*; NPC1 promoter act: 30.0%; ELG1 genotox: 6.4%; Rab9 prom act: inconclusive

Results for Clc1ccc(-c2cn3cc(Br)ccc3n2)cc1Cl ?
FLuc counter: 0.213µM*; SMN2 splice up: 2.24µM*; KinaseGlo FLuc: -20.8%; NPC1 promoter act: 3.98µM*; ELG1 genotox: 0.82µM*; Rab9 prom act: 2.24µM*

Results for CCOC(=O)C1CCC(CN(Cc2cccc(Br)c2)S(=O)(=O)c2ccc(C)cc2)CC1 (stereo not drawn) ?
FLuc counter: -5.8%

How did Cc1ccn2cc(-c3ccc(Br)cc3)nc2c1 do in these assays?
FLuc counter: 0.151µM*; NPC1 promoter act: 2.82µM*; ELG1 genotox: inconclusive; Rab9 prom act: 0.562µM*

Results for Cc1cccc(NS(=O)(=O)c2c(C)nc3sccn3c2=O)c1C ?
FLuc counter: -6.2%
